# Assay outcomes (PubChem)
# An excerpt weighted towards active compounds, which were near 21% of everything screened.
# DT40 TDP1 CPT – DT40-hTDP1 cell growth loss with CPT; chicken DT40 Tdp1-/-;hTDP1 cells + 20 nM CPT, ATP luminescence, 48 h; Potency, µM (top dose mostly 46.2 µM), inactives show at the top dose activity change, negative = growth inhibition, most hits filed as inhibitors; AID 686979; 420,000 compounds, 12% hits; also: potency is read from the fitted curve at half-maximal effect; nearly all actives have a fitted effect of over 55% in size
#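 Chicken DT40 Tdp1-/- cells stably complemented with human TDP1 were seeded at 400 cells/well in medium containing 20 nM camptothecin, exposed to pin-transferred compounds, and grown at 37 °C for at least 48 hr. Viability was read as ATP luminescence.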
# ELG1 repair inh – ELG1-dependent DNA repair inhibition. Potency, µM (highest dose often 46.1 µM), for inactives: top-dose activity change, negative = inhibition, actives largely listed as inhibitors. 330,000 compounds, 2.3% hits. HEK293T ELG1-luciferase reporter, luminescence, 16 h; DNA damage induced by 5-fluorouridine; also: potency is read from the fitted curve at half-maximal effect; nearly all actives have a fitted effect of over 55% in size
#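 Luminescence from the luciferase reporter, measured 30 min after ONE-Glo reagent at room temperature, was the read-out. Beforehand, 2,000 cells per well were exposed for 16 hr at 37 °C to 5-fluorouridine together with compound or vehicle.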
# RORgamma inh – ROR gamma (mouse) transcription inhibition | Drosophila S2 Gal4-RORgamma UAS-luciferase reporter, 20 h | P51450 | 310,000 compounds, 5.4% hits | Potency, µM (highest dose often 53.6 µM), inactives show at the highest dose activity change, negative = inhibition, usual class: inhibitors | AID 2551; also: potency is read from the fitted curve at half-maximal effect; nearly all actives have a fitted effect of over 60% in size
# Target sequence (P51450 whole entry, looked up, the tested form may be a part): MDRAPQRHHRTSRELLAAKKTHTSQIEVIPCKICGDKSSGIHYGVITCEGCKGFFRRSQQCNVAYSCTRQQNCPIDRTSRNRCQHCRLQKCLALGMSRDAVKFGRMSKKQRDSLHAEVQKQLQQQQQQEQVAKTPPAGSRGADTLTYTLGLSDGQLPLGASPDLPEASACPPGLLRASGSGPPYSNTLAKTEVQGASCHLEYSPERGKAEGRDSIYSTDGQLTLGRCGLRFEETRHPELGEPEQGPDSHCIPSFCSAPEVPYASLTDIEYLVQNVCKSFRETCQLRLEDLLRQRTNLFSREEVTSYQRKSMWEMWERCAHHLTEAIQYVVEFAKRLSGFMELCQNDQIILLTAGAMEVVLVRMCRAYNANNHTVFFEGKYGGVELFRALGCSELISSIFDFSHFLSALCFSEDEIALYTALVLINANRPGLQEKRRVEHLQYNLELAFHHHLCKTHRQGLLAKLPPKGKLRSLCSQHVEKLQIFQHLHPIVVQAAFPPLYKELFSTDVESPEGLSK
#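 Drosophila S2 cells stably expressing Gal4-DBD/mouse RORγ fusion under metallothionein promoter plus UAS-luciferase; compound 1 h, then 700 uM CuSO4 induction for 20 h at ambient temperature; inhibition read as reduced luminescence.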
# VP16 counter – Gal4-VP16 reporter inhibition counter-screen. Drosophila S2 Gal4-VP16 UAS-luciferase, luminescence, 20 h. Potency, µM (top dose mostly 53.6 µM), without a hit: at the highest dose activity, negative = inhibition, most hits filed as inhibitors. 310,000 compounds, 3.5% hits. AID 2546;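 also: Gal4-VP16 expression switched on by copper sulfate through the metallothionein promoter; potency is read from the fitted curve at half-maximal effect; nearly all actives have a fitted effect of over 50% in size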
# TDP1 cell noCPT – qHTS for Inhibitors of human tyrosyl-DNA phosphodiesterase 1 (TDP1): qHTS in cells in absence of CPT; DT40 Tdp1-/- hTDP1 cells, no CPT, ATP luminescence, 48 h; Potency, µM (series often up to 46.2 µM), for the others: at the highest dose activity change, negative = growth inhibition, most hits filed as inhibitors; 420,000 compounds, 15% hits; AID 686978, 2013; also: potency is read from the fitted curve at half-maximal effect; nearly all actives have a fitted effect of over 55% in size
#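 Camptothecin absent (DMSO only). Human TDP1-complemented DT40 knockout cells, 400 cells/well, 37 °C for minimum 48 hr; ATP measured via CellTiter-Glo, 30 min dark incubation, luminescence.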
# IL-1B inflam inh – inhibitors of inflammasome signaling (IL-1 beta secretion). THP-1 LPS/ATP IL-1B secretion, AlphaLISA, 16 h; active compounds read low. activity change, % at 57.5 µM. 360,000 compounds, 4.7% hits. AID 743279; in the data active = activity change below about -50%; inconclusive = mostly about -30% to -49%
#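 THP-1 cells pretreated 1 hr with compounds (up to 57.5 uM final), then stimulated with LPS (250 ng/mL final) plus ATP (1.25 mM final); secreted IL-1B measured by AlphaLISA after 16 hr, decreased signal indicating inhibition.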
# * hit, by the source's call; i = inactive; ? = inconclusive; . = not tested or not shown; ! = not active in a repeat; [ ] = dose if it differs, or a comment. Unless noted, calls follow the shape of the dose curve; as a rule, active = well fitted curve in the direction sought with a large enough effect; inconclusive = small, poorly fitted or top-dose-only effect, or another doubt; inactive = no such curve, though single readings can be large; an effect the other way counts as inactive or inconclusive. % is scaled to controls: 0 for no effect and ±100 for the full control effect.
SMILES,DT40 TDP1 CPT,ELG1 repair inh,RORgamma inh,VP16 counter,TDP1 cell noCPT,IL-1B inflam inh
CCCCC[C@H](C)N1C[C@@H](COCc2ccccc2)Oc2cc(N3CCC[C@@H]3COC)ccc2S1(=O)=O,20.6µM*,.,.,.,18.4µM*,41.7
Nc1nnc(SCC(=O)Nc2ccc(N3CCOCC3)c(Cl)c2)s1,18.4µM*,20.9%,?,?,11.6µM*,i
Cc1cc(C)cc(N2C(=O)CS(=O)(=O)C23C(=O)N(Cc2ccccc2)c2ccccc23)c1 (stereo not drawn),-22.0%,.,.,.,-29.6%,.
C[C@H]1[C@@H](c2ccccc2)Oc2ccc(Cl)cc2S(=O)(=O)N1Cc1ccc(F)cc1F,?,.,.,.,?,-8.2
COCCn1c(C)cc(C(=O)COC(=O)c2ccc([N+](=O)[O-])o2)c1C,?,?,12.6µM*,-1.0%,-6.6%,-18.5
O=C(NCc1ccccc1)C(c1cccc2ccccc12)n1c(=O)c(-c2ccccc2)nc2ccccc21 (stereo not drawn),13µM*,.,.,.,?,-4.0
CC(C)N(C(=S)Nc1cccc(S(=O)(=O)N(C)C)c1)c1ccccc1,?,0.0%,-11.6%,0.0%,?,16.9
COCCn1c(CNC(=O)c2cccc(C)c2)nc2cccnc21,-17.5%,.,.,.,5.7%,.
CN(C(=O)Cn1nc(C(=O)O)c2ccccc2c1=O)C1(C#N)CCCCC1,-11.3%,-3.4%,.,.,0.2%,-15.6
O=C(NCCc1ccccc1)c1ccc(-c2ccccc2C(F)(F)F)o1,9.2µM*,24.5%,16.4%,7.4%,?,-58.6*
COc1ccc(C(=O)N2CCC3(CCN(Cc4ccc(C#N)cc4)CC3)CC2)cc1,?,.,-25.4%,-4.0%,?,.
OCc1ccccc1-c1nc(NCc2ccccc2)nc2ccsc12,?,.,.,.,-25.2%,0.0
O=C(O)c1ccccc1Nc1ccccc1,20.6µM*!,8.8%,38.2%,-0.6%,?,8.7
O=C(NC(=S)Nc1ccccn1)c1ccc(-c2ccccc2)cc1,20.6µM*,?,3.16µM*,3.98µM*,18.4µM*,-29.2
O=C1C2ON(c3ccccc3)C(c3cccnc3)C2C(=O)N1c1ccccc1 (stereo not drawn),7.0%,7.9%,2.7%,1.6%,10.9%,1.4
O=c1[nH]c2ccsc2c(=O)n1CCO,10.9%,13.8%,-14.0%,0.1%,-3.9%,-0.5
O=C(Nc1ccc(F)c(F)c1)c1ccc(-n2cncn2)c([N+](=O)[O-])c1,8.2µM*,?,.,.,?,?
CCCn1c(CCC(=O)Nc2cc(Cl)c(OC)cc2OC)nc2cccnc21,?,.,.,.,16.4µM*,.
O=C(c1cc(C(F)(F)F)cc(C(F)(F)F)c1)N1CCC2(CCCN(c3ccccc3)C2)CC1,3.9%,.,?,-29.5%,-15.1%,.
COc1ccc(C)cc1NC(=O)c1nnn(CC(=O)Nc2c(C)cccc2C)c1N,0.0%,.,.,.,-10.3%,.
NCCCC(N)CC(=O)NC1CNC(=O)C(C2CC(O)N=C(N)N2)NC(=O)/C(=C/NC(N)=O)NC(=O)C(CO)NC(=O)C(CO)NC1=O (stereo not drawn),.,.,4.8%[10 µM],1.6%,.,.
Cc1ccccc1C(=O)NC1CC2CCCC(C1)N2CC(C)C (stereo not drawn),?,.,.,.,-25.7%,-10.5
Cc1cccc(-c2nc(CCNC(=O)c3ccccc3Br)cs2)c1,18.4µM*,.,.,.,20.6µM*,.
C#CCSc1nnc(C)c(C)n1,-11.7%,.,.,.,-3.1%,4.4
CC1CC(C)CN(C(=O)C2CCN(S(=O)(=O)c3ccc4c(c3)CC(C)N4C(=O)C3CC3)CC2)C1 (stereo not drawn),16.4µM*,-17.2%,7.5%,0.5%,?,?
SMILES,DT40 TDP1 CPT,ELG1 repair inh,RORgamma inh,VP16 counter,TDP1 cell noCPT,IL-1B inflam inh
COc1ccc(NC(=O)C(c2ccccc2F)n2c(=O)c(-c3cc4ccccc4[nH]3)nc3ccccc32)cc1 (stereo not drawn),16.4µM*,.,.,.,13µM*,-9.6
COc1cc(OC)cc(C(=O)NCCNC(=O)c2ccccc2)c1,-18.6%,-6.0%,16.7%,3.9%,-26.3%,16.4
CCCCCOc1ccc(/C=C/C(=O)Nc2sc(C(C)=O)c(C)c2C(=O)OCC)cc1OC,?,.,.,.,5.8µM*,.
O=C(NCc1ccccc1)C(c1ccncc1)n1c(=O)c(-c2cc3ccccc3[nH]2)nc2ccccc21 (stereo not drawn),?,.,.,.,?,-29.4
CN1C(=O)/C(=C/c2cn(CC(=O)N3CCCCC3)c3ccccc23)c2ccccc21,.,20.6µM*,7.3%,1.5%,.,.
COCCn1c(SCC(=O)c2c(-c3ccccc3)n(C)c3ccccc23)nnc1-c1ccncc1,?,?,-4.1%,-0.3%,?,?
COc1ccc(S(=O)(=O)Nc2ccc3c(c2)C(=O)N([C@H](C)CO)C[C@H](C)[C@@H](CN(C)C(=O)Nc2c(C)noc2C)O3)cc1,-5.1%,16.0%,.,.,2.5%,10.9
COc1cccc(CCNc2ncnc3sc(C(=O)N4CCN(C)CC4)c(C)c23)c1,-6.3%[9.04 µM],.,.,.,-40.3%,.
N#Cc1c(N)n(CCCN2CCOCC2)c2nc3ccccc3nc12,-9.3%,?,-13.3%,-11.5%,-24.9%,?
COc1ccc(CN2C(=O)c3ccccc3C2c2nnnn2C(C)C)cc1 (stereo not drawn),-18.1%,.,.,.,-28.2%,23.3
N#C/C(=C\c1ccc(OCc2ccccc2)cc1)C(N)=O,?,?,-0.3%,-8.3%,23.1µM*,-13.9
COc1cc(Br)cc(Br)c1OCC(=O)N/N=C/c1c(C)n(C)n(-c2ccccc2)c1=O,9.8%,-6.7%,-9.6%,-2.8%,4.5%,-9.1
COc1ccc2nc(C)cc(Nc3ccc(Cl)c(Cl)c3)c2c1,2.06µM*,.,.,.,1.84µM*,.
CNc1cc(-n2nc(C)cc2-c2ccccc2)ncn1,-17.6%,0.9%,-21.5%,0.7%,0.6%,15.8
